Assay results: the supplement of paper PMC10849652
About 8,800 targets were measured; listed, in parts, are those with a hit and a random draw of the rest. About 0.5% of all pairs of compound and target were hits. A number with no mark means an inactive call.

Key:
Experiment in all cases: log2 fold change, soluble protein after heating vs DMSO (PISA); higher = thermal stabilisation; K562 lysate, 10 uM; active = over 0.2 and 3.5 SD of the protein, either way, in both replicates (recomputed)
pictilisib = compound: CS(=O)(=O)N1CCN(Cc2cc3nc(-c4cccc5[nH]ncc45)nc(N4CCOCC4)c3s2)CC1 [pictilisib]
How it was run: (§1)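 Dounce homogenisation of K562 pellets in PBS pH 7.4 with 1 mM MgCl2 produced a crude extract, used at 1 mg/mL protein. Exposure to 10 μM compound lasted 30 min, and aliquots were then heated for 3 min across 48°C-58°C, pooled and brought to 0.5% NP-40 at 4°C. The supernatant after 21,000xg for 90 min was quantified by TMTpro 16plex LC-MS/MS with channel sums equalised. Duplicate values are given as log-two fold change in thermal stability relative to solvent controls.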

crizotinib = compound: C[C@@H](Oc1cc(-c2cnn(C3CCNCC3)c2)cnc1N)c1c(Cl)ccc(F)c1Cl [crizotinib]
How it was run: as §1

doramapimod = compound: Cc1ccc(-n2nc(C(C)(C)C)cc2NC(=O)Nc2ccc(OCCN3CCOCC3)c3ccccc23)cc1 [doramapimod]
How it was run: as §1

bafetinib = compound: Cc1ccc(NC(=O)c2ccc(CN3CC[C@H](N(C)C)C3)c(C(F)(F)F)c2)cc1Nc1nccc(-c2cncnc2)n1 [bafetinib]
How it was run: as §1

lapatinib = compound: CS(=O)(=O)CCNCc1ccc(-c2ccc3ncnc(Nc4ccc(OCc5cccc(F)c5)c(Cl)c4)c3c2)o1 [lapatinib]
How it was run: as §1

duvelisib = compound: C[C@H](Nc1ncnc2nc[nH]c12)c1cc2cccc(Cl)c2c(=O)n1-c1ccccc1 [duvelisib]
How it was run: as §1

tozasertib = compound: Cc1cc(Nc2cc(N3CCN(C)CC3)nc(Sc3ccc(NC(=O)C4CC4)cc3)n2)n[nH]1 [tozasertib]
How it was run: as §1

[1] = compound: C[C@H](C1=CC=C(C=C1)C(=O)NC2=C3C=CNC3=NC=C2)N
How it was run: as §1

gandotinib = compound: Cc1cc(Nc2cc(CN3CCOCC3)c3nc(C)c(Cc4ccc(Cl)cc4F)n3n2)n[nH]1 [gandotinib]
How it was run: as §1

[2] = compound: Cc1cccc(CC(=O)N2CCc3c2ccc(-c2cn(C)c4ncnc(N)c24)c3F)n1
How it was run: as §1

UniProt Q9BXW6, sequence (Q9BXW6 whole entry, looked up): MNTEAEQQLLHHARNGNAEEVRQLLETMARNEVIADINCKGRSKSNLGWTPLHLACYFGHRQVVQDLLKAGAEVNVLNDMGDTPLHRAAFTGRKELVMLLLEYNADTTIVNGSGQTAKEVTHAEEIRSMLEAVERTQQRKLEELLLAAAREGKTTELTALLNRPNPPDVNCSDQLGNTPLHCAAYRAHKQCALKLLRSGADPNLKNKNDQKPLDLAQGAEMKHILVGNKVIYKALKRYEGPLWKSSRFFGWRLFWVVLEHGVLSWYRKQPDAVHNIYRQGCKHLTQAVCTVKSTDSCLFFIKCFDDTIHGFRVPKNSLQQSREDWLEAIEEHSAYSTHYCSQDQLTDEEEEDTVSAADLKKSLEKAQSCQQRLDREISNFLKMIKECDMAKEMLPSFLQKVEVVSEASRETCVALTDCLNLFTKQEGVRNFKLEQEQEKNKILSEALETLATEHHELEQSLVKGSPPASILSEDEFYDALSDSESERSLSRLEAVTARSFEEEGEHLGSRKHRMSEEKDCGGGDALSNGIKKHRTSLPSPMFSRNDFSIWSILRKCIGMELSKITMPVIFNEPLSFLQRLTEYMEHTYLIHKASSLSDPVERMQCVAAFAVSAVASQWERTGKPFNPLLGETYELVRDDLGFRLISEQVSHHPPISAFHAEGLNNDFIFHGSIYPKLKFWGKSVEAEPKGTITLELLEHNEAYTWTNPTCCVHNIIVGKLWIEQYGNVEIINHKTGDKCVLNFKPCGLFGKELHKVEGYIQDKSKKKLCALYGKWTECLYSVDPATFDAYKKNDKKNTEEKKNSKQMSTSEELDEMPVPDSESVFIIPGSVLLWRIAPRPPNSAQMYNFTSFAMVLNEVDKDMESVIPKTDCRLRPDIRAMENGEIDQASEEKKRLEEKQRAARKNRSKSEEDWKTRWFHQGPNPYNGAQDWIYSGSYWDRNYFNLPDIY
UniProt P13533, sequence (P13533 whole entry, looked up): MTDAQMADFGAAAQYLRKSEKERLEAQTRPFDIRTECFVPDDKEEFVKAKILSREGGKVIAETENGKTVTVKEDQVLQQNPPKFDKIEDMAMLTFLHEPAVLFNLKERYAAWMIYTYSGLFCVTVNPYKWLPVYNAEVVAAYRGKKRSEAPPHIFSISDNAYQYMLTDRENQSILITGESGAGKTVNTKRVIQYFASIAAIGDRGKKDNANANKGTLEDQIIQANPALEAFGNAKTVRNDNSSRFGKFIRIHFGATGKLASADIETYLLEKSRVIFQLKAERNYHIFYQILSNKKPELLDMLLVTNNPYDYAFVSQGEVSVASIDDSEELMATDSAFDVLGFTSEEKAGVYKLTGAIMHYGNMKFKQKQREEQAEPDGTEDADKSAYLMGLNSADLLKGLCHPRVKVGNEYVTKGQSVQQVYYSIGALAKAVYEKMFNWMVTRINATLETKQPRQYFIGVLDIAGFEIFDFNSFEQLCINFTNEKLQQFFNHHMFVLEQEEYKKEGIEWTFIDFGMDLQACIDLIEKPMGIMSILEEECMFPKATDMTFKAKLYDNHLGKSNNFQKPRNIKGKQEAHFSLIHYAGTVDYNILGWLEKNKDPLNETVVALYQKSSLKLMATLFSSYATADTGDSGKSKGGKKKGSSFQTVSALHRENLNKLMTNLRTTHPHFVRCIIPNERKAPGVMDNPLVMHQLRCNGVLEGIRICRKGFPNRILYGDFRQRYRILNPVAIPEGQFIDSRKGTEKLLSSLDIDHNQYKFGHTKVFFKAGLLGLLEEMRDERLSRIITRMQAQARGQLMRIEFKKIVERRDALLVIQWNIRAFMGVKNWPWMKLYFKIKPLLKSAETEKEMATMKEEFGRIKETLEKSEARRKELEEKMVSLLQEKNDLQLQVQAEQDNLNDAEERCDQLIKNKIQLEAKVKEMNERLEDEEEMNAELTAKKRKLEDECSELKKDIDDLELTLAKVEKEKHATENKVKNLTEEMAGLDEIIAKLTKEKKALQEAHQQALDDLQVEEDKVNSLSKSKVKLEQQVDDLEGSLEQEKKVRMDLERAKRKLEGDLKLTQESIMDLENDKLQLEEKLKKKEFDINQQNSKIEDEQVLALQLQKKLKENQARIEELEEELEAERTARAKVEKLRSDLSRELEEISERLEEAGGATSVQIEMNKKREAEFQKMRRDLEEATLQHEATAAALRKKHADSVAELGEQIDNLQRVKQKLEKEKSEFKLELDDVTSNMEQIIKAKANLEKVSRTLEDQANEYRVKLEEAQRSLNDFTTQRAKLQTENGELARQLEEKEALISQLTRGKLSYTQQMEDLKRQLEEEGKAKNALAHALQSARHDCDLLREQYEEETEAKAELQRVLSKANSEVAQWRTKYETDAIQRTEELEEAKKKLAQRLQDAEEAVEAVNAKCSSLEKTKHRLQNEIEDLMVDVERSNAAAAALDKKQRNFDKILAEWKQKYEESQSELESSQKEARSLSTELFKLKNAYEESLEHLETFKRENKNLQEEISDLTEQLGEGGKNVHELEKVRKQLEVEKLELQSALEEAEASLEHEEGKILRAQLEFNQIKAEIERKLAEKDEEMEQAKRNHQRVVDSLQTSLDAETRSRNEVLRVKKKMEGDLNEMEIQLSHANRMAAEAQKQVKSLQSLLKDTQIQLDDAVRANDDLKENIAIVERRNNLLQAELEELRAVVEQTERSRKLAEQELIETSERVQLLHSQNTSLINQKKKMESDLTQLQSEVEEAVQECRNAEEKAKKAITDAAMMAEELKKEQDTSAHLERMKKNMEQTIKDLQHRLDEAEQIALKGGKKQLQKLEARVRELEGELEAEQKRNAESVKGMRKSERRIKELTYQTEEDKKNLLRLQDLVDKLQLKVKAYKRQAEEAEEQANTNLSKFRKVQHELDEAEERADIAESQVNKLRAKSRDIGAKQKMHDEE
UniProt P53370, sequence (P53370 whole entry, looked up): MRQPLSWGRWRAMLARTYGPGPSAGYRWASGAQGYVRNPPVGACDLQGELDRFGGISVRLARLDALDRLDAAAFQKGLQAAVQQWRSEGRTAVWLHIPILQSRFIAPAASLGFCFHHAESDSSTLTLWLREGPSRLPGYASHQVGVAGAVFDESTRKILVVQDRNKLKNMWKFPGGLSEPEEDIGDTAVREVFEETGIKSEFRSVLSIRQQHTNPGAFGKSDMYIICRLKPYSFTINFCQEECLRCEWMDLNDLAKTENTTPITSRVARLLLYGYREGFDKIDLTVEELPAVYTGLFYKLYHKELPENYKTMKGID
UniProt Q147X3, sequence (Q147X3 whole entry, looked up): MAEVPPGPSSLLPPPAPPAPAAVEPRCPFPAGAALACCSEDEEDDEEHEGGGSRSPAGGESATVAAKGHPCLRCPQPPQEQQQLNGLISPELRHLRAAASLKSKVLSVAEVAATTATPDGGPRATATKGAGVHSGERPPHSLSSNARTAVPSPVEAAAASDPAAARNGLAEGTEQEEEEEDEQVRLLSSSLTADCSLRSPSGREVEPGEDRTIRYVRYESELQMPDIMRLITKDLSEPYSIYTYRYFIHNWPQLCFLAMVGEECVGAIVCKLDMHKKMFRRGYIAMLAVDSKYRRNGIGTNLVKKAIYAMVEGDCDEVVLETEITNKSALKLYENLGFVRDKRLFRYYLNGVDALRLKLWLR
UniProt P47900, sequence (P47900 whole entry, looked up): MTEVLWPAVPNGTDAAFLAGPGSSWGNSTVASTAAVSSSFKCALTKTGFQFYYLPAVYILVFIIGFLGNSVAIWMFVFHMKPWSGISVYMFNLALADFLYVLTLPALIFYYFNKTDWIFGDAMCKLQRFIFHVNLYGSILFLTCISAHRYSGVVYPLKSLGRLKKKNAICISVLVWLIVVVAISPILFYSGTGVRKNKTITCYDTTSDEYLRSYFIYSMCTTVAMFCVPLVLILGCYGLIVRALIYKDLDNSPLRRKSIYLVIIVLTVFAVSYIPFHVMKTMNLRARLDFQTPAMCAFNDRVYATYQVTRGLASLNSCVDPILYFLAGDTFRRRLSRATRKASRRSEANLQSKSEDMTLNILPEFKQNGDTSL
UniProt Q9H4L5, sequence (Q9H4L5 whole entry, looked up): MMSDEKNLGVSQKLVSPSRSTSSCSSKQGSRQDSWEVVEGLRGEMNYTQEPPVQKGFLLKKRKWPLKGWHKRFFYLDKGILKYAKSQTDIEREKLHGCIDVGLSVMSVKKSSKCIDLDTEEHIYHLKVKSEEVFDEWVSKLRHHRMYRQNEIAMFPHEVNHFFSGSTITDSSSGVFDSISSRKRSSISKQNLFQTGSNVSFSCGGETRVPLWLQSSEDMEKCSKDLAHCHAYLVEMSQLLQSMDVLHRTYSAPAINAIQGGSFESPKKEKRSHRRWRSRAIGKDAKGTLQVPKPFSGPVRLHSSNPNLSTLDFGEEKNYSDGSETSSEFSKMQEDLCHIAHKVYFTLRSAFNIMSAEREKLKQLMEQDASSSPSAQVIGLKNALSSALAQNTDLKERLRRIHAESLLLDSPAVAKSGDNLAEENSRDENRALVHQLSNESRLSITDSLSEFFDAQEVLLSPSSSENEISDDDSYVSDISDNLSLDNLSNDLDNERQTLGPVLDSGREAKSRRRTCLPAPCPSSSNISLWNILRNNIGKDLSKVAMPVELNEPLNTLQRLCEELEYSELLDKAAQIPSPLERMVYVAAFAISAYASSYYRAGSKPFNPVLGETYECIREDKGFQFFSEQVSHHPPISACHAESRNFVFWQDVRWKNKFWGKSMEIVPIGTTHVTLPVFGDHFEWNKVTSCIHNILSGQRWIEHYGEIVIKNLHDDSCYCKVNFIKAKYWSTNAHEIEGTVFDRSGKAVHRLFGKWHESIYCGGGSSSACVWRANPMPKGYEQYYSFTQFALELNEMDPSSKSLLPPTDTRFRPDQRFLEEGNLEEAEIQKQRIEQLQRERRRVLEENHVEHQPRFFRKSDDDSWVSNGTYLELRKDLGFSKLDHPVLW
UniProt Q5JRK9, sequence (Q5JRK9 whole entry, looked up): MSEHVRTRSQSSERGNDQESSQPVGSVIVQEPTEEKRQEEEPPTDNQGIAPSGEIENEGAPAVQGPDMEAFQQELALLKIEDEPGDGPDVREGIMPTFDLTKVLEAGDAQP
UniProt P03928, sequence (P03928 whole entry, looked up): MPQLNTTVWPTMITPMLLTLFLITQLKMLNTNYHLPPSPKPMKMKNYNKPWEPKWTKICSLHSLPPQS

| Target | log2 fold change (pictilisib) | log2 fold change (crizotinib) | log2 fold change (doramapimod) | log2 fold change (bafetinib) | log2 fold change (lapatinib) | log2 fold change (duvelisib) | log2 fold change (tozasertib) | log2 fold change [1] | log2 fold change (gandotinib) | log2 fold change [2] |
| --- | --- | --- | --- | --- | --- | --- | --- | --- | --- | --- |
| NFAT5 isoform 4 (UniProt O94916) | -0.138 | -0.028 | -0.158 | -0.053 | – | – | – | – | – | – |
| NOCT (UniProt Q9UK39) | – | 0.024 | 0.063 | – | -0.025 | 0.039 | 0.111 | – | – | – |
| NDUFAF5 (UniProt Q5TEU4) | -0.02 | -0.044 | 0.129 | -0.019 | 0.002 | -0.286 (active) | 0.068 | -0.212 | 0.026 | -0.061 |
| MYO9A isoform 4 (UniProt B2RTY4) | 0.022 | -0.03 | 0.005 | -0.103 | -0.027 | -0.019 | – | -0.014 | -0.044 | 0.036 |
| P2RY1 (UniProt P47900) | -0.444 (active) | – | – | 0.021 | -0.091 | 0.092 | 0.1 | -0.02 | 0.012 | 0.007 |
| NPLOC4 (UniProt I3L3I1) | 0.145 | -0.53 | -0.002 | -0.214 | – | 0.038 | -0.216 | – | – | – |
| NR3C1 isoform 3 (UniProt P04150) | -0.26 | 0.012 | -0.005 | -0.027 | – | 0.046 | 0.012 | 0.057 | -0.091 | 0.073 |
| NUB1 isoform 2 (UniProt Q9Y5A7) | – | 0.015 | 0.063 | – | – | – | – | – | – | – |
| NUMB isoform 2 (UniProt P49757) | – | – | – | – | – | 0.023 | – | – | – | – |
| MYLK (UniProt Q15746) | 0.015 | 0.082 | 0.611 (active) | 0.712 (active) | -0.006 | – | 0.114 | -0.181 | 0.033 | -0.047 |
| ORC3 (UniProt Q9UBD5) | – | – | – | – | 0.213 | – | – | 0.129 | -0.311 | 0.082 |
| NSA2 (UniProt O95478) | -0.088 | – | – | 0.064 | 0.014 | -0.055 | -0.086 | -0.036 | 0.159 | 0.221 |
| MYH6 (UniProt P13533) | -1.52 (active) | -0.097 | -0.245 | -0.132 | -0.111 | – | 0.009 | – | – | – |
| MXRA7 (UniProt P84157) | – | 0.103 | 0.041 | – | -0.039 | 0.056 | -0.05 | -0.149 | -0.008 | 0.096 |
| NUDT6 (UniProt P53370) | – | 0.051 | -0.073 | – | – | -0.034 | 0.132 | – | – | – |
| PARD3B (UniProt Q8TEW8) | – | – | – | – | – | 0.024 | – | -0.197 | 0.074 | 0.042 |

| Target | log2 fold change (pictilisib) | log2 fold change (crizotinib) | log2 fold change (doramapimod) | log2 fold change (bafetinib) | log2 fold change (lapatinib) | log2 fold change (duvelisib) | log2 fold change (tozasertib) | log2 fold change [1] | log2 fold change (gandotinib) | log2 fold change [2] |
| --- | --- | --- | --- | --- | --- | --- | --- | --- | --- | --- |
| NRIP1 (UniProt P48552) | -0.007 | -0.155 | 0.048 | -0.07 | -0.052 | -0.014 | – | -0.396 | 0.407 | 0.26 |
| PAGE2B (UniProt Q5JRK9) | – | 0.051 | 0.025 | – | 0.216 | 0.011 | -0.017 | 0.267 | -0.115 | -0.097 |
| NAA30 (UniProt Q147X3) | -0.028 | -0.01 | -0.028 | 0.042 | -0.021 | -0.037 | 0.015 | -0.025 | 0.012 | 0.06 |
| NACC1 (UniProt Q96RE7) | 0.034 | 0.01 | -0.011 | -0.078 | -0.032 | -0.002 | -0.015 | -0.066 | 0.006 | 0.044 |
| PAPOLG (UniProt Q9BWT3) | – | -0.139 | 0.017 | – | – | 0.02 | -0.027 | -0.026 | -0.002 | 0.067 |
| NSUN7 (UniProt Q8NE18) | -0.001 | -0.374 | 0.045 | 0.285 | -0.094 | – | 0.152 | -0.039 | 0.022 | 0.125 |
| NR2F2 (UniProt P24468) | 0.072 | -0.022 | -0.005 | 0.037 | 0.06 | -0.046 | – | -0.163 | -0.153 | -0.023 |
| NIT2 (UniProt Q9NQR4) | -0.048 | -0.026 | -0.023 | 0.011 | 0.002 | 0.011 | 0.002 | -0.008 | -0.01 | -0.06 |
| ORC1 (UniProt Q13415) | – | – | – | – | – | – | 0.023 | – | – | – |
| OSBPL3 isoform 2 (UniProt Q9H4L5) | -0.039 | 0.014 | 0.107 | 0.269 | 0.073 | 0.03 | -0.005 | -0.045 | -0.052 | 0.035 |
| NUDT5 (UniProt C9JYY9) | – | – | – | – | – | – | 0.004 | – | – | – |
| NLRP2 (UniProt Q9NX02) | -0.025 | -0.029 | 0.051 | -0.023 | 0.004 | 0.005 | 0.005 | 0.091 | -0.049 | -0.018 |
| MT-ATP8 (UniProt P03928) | -0.002 | -0.121 | 0.011 | -0.087 | 0.024 | – | -0.078 | 0.402 (active) | -0.054 | -0.107 |
| NELFA (UniProt Q9H3P2) | 0.021 | 0.018 | 0.022 | -0.048 | -0.031 | -0.018 | 0.048 | 0.06 | -0.079 | -0.003 |
| OSBPL1A (UniProt Q9BXW6) | -0.051 | -0.014 | 0.019 | -0.077 | -0.035 | 0.072 | – | -0.079 | 0.069 | 0.102 |
| NIPBL (UniProt Q6KC79) | -0.081 | -0.034 | 0.033 | 0.001 | -0.03 | 0 | -0.005 | 0.039 | -0.094 | 0.016 |
